# Inconclusive results are not listed. Values without a mark were called inactive. Activity calls are given as the source filed them. The call rests on the fitted dose curve; in most records, active means well fitted curve in either direction with a large enough effect; inconclusive means small, poorly fitted or top-dose-only effect; inactive means flat fitted curve, though single readings scatter.
# Experiment: Total Fluorescence Confirmation Counterscreen for Inhibitors of the Interaction of Thyroid Hormone Receptor and Steroid Receptor Coregulator 2
# Conditions: Texas Red total fluorescence, TRbeta/SRC2 FP artifact counterscreen; series mostly up to 92.2 µM; total fluorescence change, both ways: at the top concentration
# From the text: NIH Molecular Libraries Probe Production Network [MLPCN] NIH Chemical Genomics Center [NCGC] MLPCN Grant: DK058080 Assay Provider: R. Kip Guy, St. Jude Children's Research Hospital NCGC Assay Overview: Thyroid receptor (TR) regulates many homeostatic processes including basal metabolism, cardiovascular function, body weight, and lipid trafficking. TR modulators are potential therapeutics for obesity and hyperlipidemias but current thyroid analogs have undesirable side effects, particularly cardiac stimulation. To identify inhibitors that specifically prevent the interaction of TR with the steroid receptor coregulator 2 (SRC2), a fluorescence polarization assay was screened. This assay detects interaction of the ligand-binding domain of human TRbeta with a Texas Red labeled SRC2 peptide, corresponding to a 20 amino acid region of the nuclear receptor interaction domain (Arnold et al., 2006). Total fluorescence (555 nm excitation and 632 nm emission) was measured to identify potential fluorescent and light absorbing compounds. Such compounds may be artifacts that interfere with the fluorescence polarization assay. This assay is a confirmation assay for AID 1479. Arnold, L. A.; Estebanez-Perpina, E.; Togashi, M.; Shelat, A.; Ocasio, C. A.; McReynolds, A. C.; Nguyen, P.; Baxter, J. D.; Fletterick, R. J.; Webb, P.; Guy, R. K. A high-throughput screening method to identify small molecule inhibitors of thyroid hormone receptor coactivator binding. Sci STKE 2006, p 13.
# NCGC Assay Protocol Summary: For screening, 5 uL/well 0.6 uM TRbeta and 20 nM SRC2 Texas Red in protein buffer (20mM Tris hydrochloride, 100mM NaCl, 10% glycerol, 1mM EDTA, 0.01% NP-40, 1mM DTT, 1uM T3 and 5% DMSO) was dispensed into black solid 1536-well plates (Grenier) using a solenoid-based dispenser. Following transfer of 23 nL compound or DMSO vehicle by a pin tool, the plates were centrifuged 15 s at 1000 RPM and incubated 5 hr at ambient temperature. The plates were read by an Envision (Perkin Elmer) to detect fluorescence polarization of SRC2 Texas Red (555 nm excitation and 632 nm emission). Data were normalized to unbound (all components except TRbeta) and bound SRC2 Texas Red controls. Total fluorescence (TF) was calculated as follows: TF = S + 2P where S and P are fluorescence readings in the parallel and perpendicular channels, respectively. In this assay, we provide % activity data for each concentration as well as potencies for the active compounds.
SMILES,"total fluorescence change, both ways",Potency
O=C(O)[C@H]1CN(CCCP(=O)(O)O)CCN1,-7.22% [at 184 µM],–
CN1CCc2ccc3c4c2[C@]1(C)Cc1cccc(c1-4)OCO3,–,100 µM [fluorescent] (active)
O=c1[nH]c(Nc2ccc(F)cc2)cc2ccccc12,3.63%,–
COC(=O)/C(=C/Nc1ccc(O)cc1)[N+](=O)[O-],4.79%,–
COc1ccc(C(=O)/C=C/Nc2ccc(S(=O)(=O)Nc3ncccn3)cc2)cc1,8.18%,–
CC1=NN(c2ccc(F)cc2)C(=O)C1C(c1cccc(O)c1)c1c(C)[nH]n(-c2ccc(F)cc2)c1=O (stereo not given),-16.4%,–
CCC(NC(=O)Nc1ccc(O)cc1)(C(F)(F)F)C(F)(F)F,8.48%,–
CC(NC(=O)Nc1ccc(O)cc1)(C(F)(F)F)C(F)(F)F,-1.5%,–
Nc1cc(-c2ccccc2)c[nH]c1=O,-2.47%,–
O=C(Nc1nc2ccc(Cl)cc2s1)c1ccc(N2CCCCC2)c([N+](=O)[O-])c1,2.3%,–
COc1cc(C(c2c(C)[nH][nH]c2=O)c2c(C)[nH][nH]c2=O)ccc1OC(=O)c1ccccc1OC,2.7% [at 184 µM],–
Cn1c(-c2ccc(=O)[nH]c2)nc2ccccc21,5.74%,–
Cc1ccc(-c2nc(S(=O)(=O)c3ccc(F)cc3)c(SCC(=O)NCC3CCCO3)o2)cc1 (stereo not given),-10.4%,–
O=C(NNc1cc(N2CCOCC2)nc(N2CCOCC2)n1)c1ccc(Cl)c(Cl)c1,–,39.8 µM [quencher] (active)
CCOc1ccc(C2=Cc3cc(OC)c(OC)cc3C(=C(Cl)Cl)O2)cc1,-0.317%,–
Cc1nnc(SCC(=O)Nc2ccc(N(C)C)cc2)[nH]c1=O,4.51% [at 184 µM],–
CCOc1cc(C(c2c(C)[nH][nH]c2=O)c2c(C)[nH][nH]c2=O)ccc1OC(=O)c1cccc([N+](=O)[O-])c1,-4.45%,–
Cc1[nH][nH]c(=O)c1C(c1ccc(-c2ccc(Cl)c(Cl)c2)o1)c1c(C)[nH][nH]c1=O,2.21%,–
CC1(C)CC(=O)C(N=Nc2cccc(S(=O)(=O)N3CCOCC3)c2)=C(O)C1,-1.25%,–
O=C1CCCC(O)=C1N=Nc1cccc(S(=O)(=O)N2CCOCC2)c1,5.17%,–

SMILES,"total fluorescence change, both ways",Potency
Nc1cc(N)c(OCC(F)(F)F)cc1OCC(F)(F)F,7.18%,–
COc1ccccc1Nc1cc2ccccc2c(=O)[nH]1,-10.5%,–
CCCc1nc2c(=O)n(C)c(=O)nc-2n(C)n1,4.23%,–
COc1cc(/C=C(\C#N)C(=O)NCC2CCCO2)ccc1OCCC(C)C (stereo not given),4.15%,–
COc1cc(C(c2c(C)[nH][nH]c2=O)c2c(C)[nH][nH]c2=O)ccc1OC(=O)c1cccc(C)c1,1.17% [at 184 µM],–
Nc1c(C(=O)NCc2ccco2)c2nc3ccccc3nc2n1CCc1ccccc1,2.3%,–
CCCCOc1ccc(C(=O)CCN2CCCCC2)cc1,6.86%,–
Cn1c(CCN2CCCCC2)nc2cc(NS(=O)(=O)c3ccc(Cl)cc3)ccc21,5.61%,–
Cn1cc[nH]c1=S,-0.484%,–
Nc1cc(-c2ccncc2)c[nH]c1=O,–,inactive
Cc1[nH][nH]c(=O)c1C(c1ccc(-c2ccccc2C(=O)O)o1)c1c(C)[nH][nH]c1=O,-3.55%,–
Cc1cccc(S(=O)(=O)c2cn(Cc3ccccc3)c3cc(N4CCC(C)CC4)c(F)cc3c2=O)c1,5.69% [at 184 µM],–
O=C(/C=C/c1ccco1)NC(=S)Nc1cc(C(F)(F)F)ccc1N1CCOCC1,11%,–
O=C(O)/C=C/C(=O)Nc1ccc(OC(F)(F)F)cc1Br,10.6%,–
O=C1CNC(=S)N1c1nc(-c2ccccc2)cs1,–,11.2 µM [quencher] (active)
CN1c2ccccc2C(C)(C)C12C=Nc1c(cc(N3CCOCC3)c3ccccc13)O2 (stereo not given),2.92%,–
Cc1cc(C)cc(OCC(=O)NCCc2nc3ccccc3[nH]2)c1,6.66% [at 184 µM],–
O=c1cc(C23CC4CC(CC(C4)C2)C3)[nH][nH]1,-5.37%,–
Cc1nc2c3cc(F)ccc3n(Cc3ccccc3F)c2s1,0.375%,–
CC(=O)NC1N=C(C)N(c2ccccc2)C1=O (stereo not given),9.72%,–

# — PubChem BioAssay AID1572 (National Center for Advancing Translational Sciences (NCATS), 2009)
